The record followed here is PubChem BioAssay (NCI).

The nature of assay [1]: NCI Yeast Anticancer Drug Screen. Data for the rad50 strain (AID 155).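 Further: 0% = growth of vehicle-only cultures of the same strain.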 Conditions: S. cerevisiae rad50 strain growth inhibition, active compounds read high. The method in brief: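 DNA repair mutant yeast, compound exposure, growth read-out; inhibition is taken relative to vehicle.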
Assay [2] is described as follows: NCI Yeast Anticancer Drug Screen. Data for the mec2-1 strain (AID 157). The settings on record: S. cerevisiae mec2-1 strain, active compounds read high. The method in brief:
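Yeast mec2-1 mutant treated with compound. Readout: growth inhibition vs vehicle controls.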

Assay [3] can be described thus: NCI Yeast Anticancer Drug Screen. Data for the sgs1 mgt1 strain (AID 161).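 Further: 0% = growth of cultures given vehicle only.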 The settings on record: S. cerevisiae sgs1 mgt1 strain, active compounds read high. The method in brief:
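Mutant yeast exposed to compound; growth scored against vehicle-only wells.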

Assay [4] in a line: NCI Yeast Anticancer Drug Screen. Data for the cln2 rad14 strain (AID 165).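 Further: 0% = growth equal to vehicle treated cultures.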 Conditions: S. cerevisiae cln2 rad14 strain, active compounds read high. The method in brief:
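cln2 rad14 yeast strain; compound exposure; growth inhibition read vs vehicle controls.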

The nature of assay [5]: NCI Yeast Anticancer Drug Screen. Data for the bub3 strain (AID 167). The settings on record: S. cerevisiae bub3 mutant strain, active compounds read high. The method in brief: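 In this screen, a yeast mutant lacking normal mitotic checkpoint function is challenged with compound. Relative growth versus vehicle gives the inhibition value.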
A short description of assay [6]: NCI Yeast Anticancer Drug Screen. Data for the mlh1 rad18 strain (AID 175). Conditions: S. cerevisiae mlh1 rad18 strain growth inhibition, active compounds read high. The method, boiled down:
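Yeast w/ defined DNA-repair lesions; compound exposure; growth vs vehicle controls → % inhibition.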

Setting [7] is: at 5.0 µM (retest, dose inferred, filed as 0.5).
Where [8] appears, read: at 50.0 µM (retest, dose inferred, filed as 5.0).

Compounds without any hit were thinned out: in the full panel of roughly 79,000, 15% have a hit. A number with no mark means an inactive call. The source made the active and inactive calls. No stated cut-off is given here; in the data, active means growth inhibition above about 70%; inactive means the rest.

Take `CCOC(=O)c1cn(CC)c2cc(-n3cccc3)ccc2c1=O`: the growth inhibition in assay [1] (setting [7]) was -3%; in assay [1] (setting [8]) it was 28%; in assay [1] (at 50.0 µM) it was 31.4%; in assay [2] (setting [7]), -1%; in assay [2] (setting [8]), 21%; in assay [2] (at 50.0 µM), 20.6%. In addition, the growth inhibition in assay [3] (setting [7]) was -2%; in assay [3] (setting [8]), 39%; in assay [3] (at 50.0 µM), 56.4%; in assay [4] (setting [7]), -2%; in assay [4] (setting [8]), 17%; in assay [4] (at 50.0 µM) it was 22.2%. Moreover, the growth inhibition is 0% in assay [5] (setting [7]); 27% in assay [5] (setting [8]); 33.5% in assay [5] (at 50.0 µM); 1% in assay [6] (setting [7]); 50% in assay [6] (setting [8]); 47.2% in assay [6] (at 50.0 µM).
Regarding `CCCCCCCCN(CCCCCCCC)CC(O)c1cc(OCC)nc2ccccc12` (configuration not stated), the growth inhibition in assay [1] (setting [7]) was 2%; in assay [1] (setting [8]), 96% (active); in assay [1] (at 50.0 µM) it was 97.8% (active); in assay [2] (setting [7]), 4%; in assay [2] (setting [8]), 97% (active); in assay [2] (at 50.0 µM), 97.7% (active). For the same compound, the growth inhibition in assay [3] (setting [7]) is 4%; in assay [3] (setting [8]), 96% (active); in assay [3] (at 50.0 µM), 97.4% (active); in assay [4] (setting [7]) it was 3%; in assay [4] (setting [8]), 96% (active); in assay [4] (at 50.0 µM), 93.5% (active). For the same compound, the growth inhibition in assay [5] (setting [7]) was 9%; in assay [5] (setting [8]), 97% (active); in assay [5] (at 50.0 µM) it was 97.8% (active); in assay [6] (setting [7]) it was 9%; in assay [6] (setting [8]), 95% (active); in assay [6] (at 50.0 µM), 96.8% (active).
As to `CC1(C)C[C@H]2C=C(C=O)[C@]34C[C@]3(C(=O)OC4O)[C@H]2C1` (some centres not stated), the growth inhibition in assay [1] (setting [7]) is 94% (active); in assay [1] (setting [8]), 99% (active); in assay [1] (at 50.0 µM), 92.5% (active); in assay [2] (setting [7]), 98% (active); in assay [2] (setting [8]) it was 100% (active); in assay [2] (at 50.0 µM), 93.6% (active). The growth inhibition in assay [3] (setting [7]) is 98% (active); in assay [3] (setting [8]) it was 100% (active); in assay [3] (at 50.0 µM), 93.2% (active); in assay [4] (setting [7]) it was 84% (active); in assay [4] (setting [8]), 99% (active); in assay [4] (at 50.0 µM), 92.3% (active). Further, the growth inhibition in assay [5] (setting [7]) is 97% (active); in assay [5] (setting [8]), 100% (active); in assay [5] (at 50.0 µM), 92.3% (active); in assay [6] (setting [7]), 96% (active); in assay [6] (setting [8]), 97% (active); in assay [6] (at 50.0 µM), 90.7% (active).
With `COC1CCC(/C(C#N)=C/c2ccco2)CC1` (configuration not stated), the growth inhibition was 17% in assay [1] (setting [7]); 22% in assay [1] (setting [8]); 61.7% in assay [1] (at 50.0 µM); -5% in assay [2] (setting [7]); 13% in assay [2] (setting [8]); 57.3% in assay [2] (at 50.0 µM). In addition, the growth inhibition is -5% in assay [3] (setting [7]); 26% in assay [3] (setting [8]); 78.2% (active) in assay [3] (at 50.0 µM); 22% in assay [4] (setting [7]); 29% in assay [4] (setting [8]); -0.15% in assay [4] (at 50.0 µM). Moreover, the growth inhibition in assay [5] (setting [7]) is 38%; in assay [5] (setting [8]) it was 58%; in assay [5] (at 50.0 µM) it was 79.6% (active); in assay [6] (setting [7]), 8%; in assay [6] (setting [8]), 49%; in assay [6] (at 50.0 µM), 57.1%.
As for `CC(C)(S[S-])S[S-].[Ti].[c-]1[c-][c-][cH-][c-]1.[c-]1[c-][c-][cH-][c-]1`, the growth inhibition in assay [1] (setting [7]) is 23%; in assay [1] (setting [8]), 97% (active); in assay [1] (at 50.0 µM) it was 84.1% (active); in assay [2] (setting [7]), -2%; in assay [2] (setting [8]), 98% (active); in assay [2] (at 50.0 µM), 57.9%. The growth inhibition in assay [3] (setting [7]) was 10%; in assay [3] (setting [8]), 98% (active); in assay [3] (at 50.0 µM) it was 95.2% (active); in assay [4] (setting [7]) it was 11%; in assay [4] (setting [8]) it was 97% (active); in assay [4] (at 50.0 µM) it was 21.7%. Moreover, the growth inhibition was 24% in assay [5] (setting [7]); 98% (active) in assay [5] (setting [8]); 46.4% in assay [5] (at 50.0 µM); 31% in assay [6] (setting [7]); 98% (active) in assay [6] (setting [8]); 87.3% (active) in assay [6] (at 50.0 µM).
On to `Oc1ccc(O)c(C2CCCCC2)c1`, for which the growth inhibition in assay [1] (setting [7]) is 30%; in assay [1] (setting [8]) it was 94% (active); in assay [1] (at 50.0 µM), 96.7% (active); in assay [2] (setting [7]) it was 62%; in assay [2] (setting [8]) it was 99% (active); in assay [2] (at 50.0 µM) it was 89.7% (active). Also, the growth inhibition was 46% in assay [3] (setting [7]); 99% (active) in assay [3] (setting [8]); 78.2% (active) in assay [3] (at 50.0 µM); 46% in assay [4] (setting [7]); 94% (active) in assay [4] (setting [8]); 50.4% in assay [4] (at 50.0 µM). Also, the growth inhibition in assay [5] (setting [7]) was 51%; in assay [5] (setting [8]), 99% (active); in assay [5] (at 50.0 µM), 89% (active); in assay [6] (setting [7]), 83% (active); in assay [6] (setting [8]) it was 99% (active); in assay [6] (at 50.0 µM), 94.8% (active).
In the case of `Cc1cc(NC(=S)SCc2ccc(Cl)cc2)c([N+](=O)[O-])cc1C`, the growth inhibition is 65% in assay [1] (setting [7]); 95% (active) in assay [1] (setting [8]); 96% (active) in assay [1] (at 50.0 µM); 45% in assay [2] (setting [7]); 97% (active) in assay [2] (setting [8]); 98.2% (active) in assay [2] (at 50.0 µM). The growth inhibition was 90% (active) in assay [3] (setting [7]); 96% (active) in assay [3] (setting [8]); 97.3% (active) in assay [3] (at 50.0 µM); 42% in assay [4] (setting [7]); 92% (active) in assay [4] (setting [8]); 94.3% (active) in assay [4] (at 50.0 µM). Further, the growth inhibition was 53% in assay [5] (setting [7]); 97% (active) in assay [5] (setting [8]); 96.2% (active) in assay [5] (at 50.0 µM); 98% (active) in assay [6] (setting [7]); 96% (active) in assay [6] (setting [8]); 97.2% (active) in assay [6] (at 50.0 µM).
Regarding `CCCCCCSc1nc2ccc(N=Cc3ccccc3O)cc2s1`, the growth inhibition in assay [1] (setting [7]) is 90% (active); in assay [1] (setting [8]) it was 89% (active); in assay [1] (at 50.0 µM), 81.8% (active); in assay [2] (setting [7]), 83% (active); in assay [2] (setting [8]), 91% (active); in assay [2] (at 50.0 µM), 55.2%. Besides, the growth inhibition was 93% (active) in assay [3] (setting [7]); 88% (active) in assay [3] (setting [8]); 70.3% (active) in assay [3] (at 50.0 µM); 58% in assay [4] (setting [7]); 65% in assay [4] (setting [8]); 48% in assay [4] (at 50.0 µM). Moreover, the growth inhibition is 55% in assay [5] (setting [7]); 86% (active) in assay [5] (setting [8]); 15.2% in assay [5] (at 50.0 µM); 86% (active) in assay [6] (setting [7]); 88% (active) in assay [6] (setting [8]); 80.1% (active) in assay [6] (at 50.0 µM).
On to `CCOc1ccccc1/C=N/Nc1nnc(N/N=C/c2ccccc2OCC)c2ccccc12`, for which the growth inhibition in assay [1] (setting [7]) was 0%; in assay [1] (setting [8]), 42%; in assay [1] (at 50.0 µM) it was 44%; in assay [2] (setting [7]), 9%; in assay [2] (setting [8]) it was 64%; in assay [2] (at 50.0 µM), 48.8%. Besides, the growth inhibition was -24% in assay [3] (setting [7]); 38% in assay [3] (setting [8]); 41.5% in assay [3] (at 50.0 µM); -10% in assay [4] (setting [7]); 58% in assay [4] (setting [8]); 45.2% in assay [4] (at 50.0 µM). The growth inhibition in assay [5] (setting [7]) is -4%; in assay [5] (setting [8]), 54%; in assay [5] (at 50.0 µM) it was 44.2%; in assay [6] (setting [7]), 7%; in assay [6] (setting [8]), 80% (active); in assay [6] (at 50.0 µM), 43.9%.
